From PubChem BioAssay AID999 (SRMLSC, 2007) come the findings set out here.

Structures are written as SMILES. The source made the active and inactive calls.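 How the source made its calls: active means viability at or below 21.59%, 3 SD under the median of tested compounds; inactive means the rest.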

This test can be described thus: viability loss in PTEN-deleted cells – cell-based, validation, diverse DP compound set (AID 999).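 Further: 100% = median luminescence of untreated cell control wells and 0% = no signal.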 Conditions: HCT116 PTEN-null viability, CellTiter-Glo, 60 h; at 10 µM; active compounds read low.
Consider `O=c1c(-c2ccc(O)cc2)coc2cc(O)cc(O)c12`, for which the viability is 87.8% (inactive).

`NS(=O)(=O)c1cc(C(=O)O)c(NCc2ccco2)cc1Cl`: the viability was 104% (inactive). The value for `Nc1c2c(nc3ccccc13)CCCC2` was 107% (inactive); that for `Cc1c(C)c2c(c(C)c1O)CCC(C)(COc1ccc(CC3SC(=O)NC3=O)cc1)O2` (stereo unspecified) was 79.8% (inactive). The same measure for `O=c1c(O)c(-c2ccc(O)c(O)c2)oc2cc(O)cc(O)c12`: 72.4% (inactive); for `CC(C)C[C@@H](NC(=O)[C@@H](O)[C@H](N)Cc1ccccc1)C(=O)O`: 94.5% (inactive); for `COc1ccc(Cl)cc1C(=O)NCCc1ccc(S(=O)(=O)NC(=O)NC2CCCCC2)cc1`: 107% (inactive).

Turning to `Cc1cc2c(C(C)C)c(O)c(O)c(C=O)c2c(O)c1-c1c(C)cc2c(C(C)C)c(O)c(O)c(C=O)c2c1O`, the viability is 13% (active). For `COc1ccc2nc(S(=O)Cc3ncc(C)c(OC)c3C)[nH]c2c1` (stereo unspecified), the viability is 92.7% (inactive). The value for `C[C@H](CCC(=O)O)[C@H]1CC[C@H]2[C@@H]3CC[C@@H]4C[C@H](O)CC[C@]4(C)[C@H]3CC[C@]12C` was 97.2% (inactive). As to `COc1cc(-c2ccc(=O)[nH]n2)ccc1OC(F)F`, the viability was 94.7% (inactive). The value for `CC[N+](CC)(CC)CC(=O)Nc1c(C)cccc1C` was 105% (inactive); that for `COc1c(C)c2c(c(O)c1C/C=C(\C)CCC(=O)O)C(=O)OC2` was 40.1% (inactive); that for `COc1cccc2c1C(=O)c1c(O)c3c(c(O)c1C2=O)C[C@@](O)(C(=O)CO)C[C@@H]3OC1C[C@@H](N)[C@H](O)[C@H](C)O1` (stereo partly specified) was 27.7% (inactive).

Consider `C=C1CC[C@H](O)C/C1=C/C=C1\CCC[C@]2(C)[C@@H]([C@H](C)CCCC(C)C)CC[C@@H]12`, for which the viability was 92.4% (inactive).

For the molecule `COc1cc(Cc2cnc(N)nc2N)cc(OC)c1OC`, the viability was 102% (inactive).

With `O=c1c(-c2ccc(O)cc2)coc2cc(O)ccc12`, the viability was 89.7% (inactive). Regarding `CNCCC(Oc1ccc(C(F)(F)F)cc1)c1ccccc1` (stereo unspecified), the viability was 85.8% (inactive). The value for `CCC(C)CCCCC(=O)N[C@@H](CCN)C(=O)N[C@H](C(=O)N[C@@H](CCN)C(=O)N[C@H]1CCNC(=O)C([C@@H](C)O)NC(=O)[C@@H](CCN)NC(=O)[C@H](CCN)NC(=O)[C@H](CC(C)C)NC(=O)[C@@H](CC(C)C)NC(=O)[C@H](CCN)NC1=O)[C@@H](C)O` (stereo partly specified) was 96% (inactive).

On to `C[C@@H]1CC[C@]2(C(=O)O)CC[C@]3(C)C(=CCC4[C@@]5(C)C[C@@H](O)[C@H](O)[C@@](C)(CO)C5[C@H](O)C[C@]43C)C2[C@H]1C` (stereo partly specified), for which the viability is 84.7% (inactive). The same measure for `COc1ccc2cc([C@H](C)C(=O)O)ccc2c1`: 85.6% (inactive). The value for `COC(=O)C1=C(C)NC(C)=C(C(=O)OCCNCc2ccccc2)C1c1cccc([N+](=O)[O-])c1` (stereo unspecified) was 65.3% (inactive); that for `COC(=O)c1cc2c(s1)-c1ccccc1OC2` was 97.4% (inactive). The value for `COc1ccc(CCN(C)CCCN2CCc3cc(OC)c(OC)cc3CC2=O)cc1OC` was 97.1% (inactive); that for `CCN(CC)C(=S)SSC(=S)N(CC)CC` was 89.6% (inactive); that for `C[C@@H]1C(=O)O[C@@H]2CC34C5CC(C(C)(C)C)[C@]36C(O)C(=O)O[C@@H]6O[C@@]4(C(=O)O5)[C@@]12O` (stereo partly specified) was 53.4% (inactive). Consider `CC[n+]1c(-c2ccccc2)c2cc(N)ccc2c2ccc(N)cc21`, for which the viability is 20.1% (active). The same measure for `O=C(O)c1ccccc1O`: 98.7% (inactive); for `COC(=O)CCc1c(C)[nH]c(C(=O)OCc2ccccc2)c1C`: 97.7% (inactive). The value for `C[C@]12CC[C@@H]3c4ccc(O)cc4CC[C@H]3[C@@H]1CC[C@H]2O` was 93.3% (inactive); that for `Nc1ccn([C@H]2CC[C@@H](CO)O2)c(=O)n1` was 93.9% (inactive).
